Bioassay records (PubChem)
Sm TGR inh: qHTS Assay for the Inhibitors of Schistosoma Mansoni Peroxiredoxins; Schistosoma mansoni thioredoxin glutathione reductase (TGR), Q962Y6; AID 485364, 2010; purified TGR, DTNB reduction, TNB absorbance 405 nm; 3% of 360,000 active; Potency, µM (titrated, usually from 114 µM), for the others: at the highest dose activity change, negative = inhibition, usual class: inhibitors; active = well fitted inhibition curve with a large enough effect; inconclusive = small, poorly fitted or top-dose-only effect; inactive = no such curve, though single readings can be large or run the other way; note: nearly all actives have a fitted effect of over 60% in size
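TGR 20 nM + NADPH 100 uM (dispensed conc.), cpd preinc 15 min RT; start with NADPH (500 uM addition) then DTNB (15 mM addition). Kinetic TNB absorbance, 405 nm filter. Four-parameter Hill fit across titration.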
VACV mCherry inh: qHTS for Stage-Specific Inhibitors of Vaccinia Orthopoxvirus: mCherry Reporter Primary qHTS; Vaccinia virus mCherry reporter infection, fluorescence; Potency, µM (top dose mostly 36.5 µM), without a hit: at the highest dose activity change, negative = inhibition, most hits filed as inhibitors; 0.63% of 310,000 active; AID 720579, 2013; calls by dose curve; tested in A549 cells; note: nearly all actives have a fitted effect of over 35% in size
Marburg entry inh: qHTS for inhibitors of binding or entry into cells for Marburg Virus | Marburg virus pseudotyped entry inhibition, cell reporter | 1.8% of 300,000 active | Potency, µM (doses to about 37.8 µM), for the others: at the highest dose activity change, negative = inhibition, actives largely listed as inhibitors | AID 540276, 2011; calls by dose curve; tested in HEK293 cells
Vaccinia Venus: qHTS for Stage-Specific Inhibitors of Vaccinia Orthopoxvirus: Venus Reporter Primary qHTS | Vaccinia virus Venus reporter expression, fluorescence | Potency, µM (doses to about 36.5 µM), for the others: at the highest dose activity change, negative = inhibition, usual class: inhibitors | 0.46% of 330,000 active | AID 720580, 2013; calls by dose curve; tested in A549 cells; note: nearly all actives have a fitted effect of over 30% in size
LASV entry inh: qHTS for Inhibitors of binding or entry into cells for Lassa Virus | Lassa virus pseudotype entry inhibition, cell reporter | 1.2% of 300,000 active | Potency, µM (top dose mostly 37.9 µM), for the others: at the top dose activity change, negative = inhibition, actives largely listed as inhibitors; calls by dose curve; tested in HEK293 cells; note: nearly all actives have a fitted effect of over 50% in size
FMDV antiviral: High Throughput Screening for Foot and Mouth Disease Virus Antivirals; 1.2% of 410,000 active; Potency, µM (doses to about 57.9 µM), inactives show at the top dose activity change, negative = inhibition, hits mostly inhibitors; FMDV antiviral cell-based qHTS; calls by dose curve; tested in HEK293T cells; note: read-out not given here; nearly all actives have a fitted effect of over 45% in size
* marks the source's active call; other numbers are inactive results; i = inactive; u = inconclusive; x = no result given; [ ] = remark or other dose. Compounds with a hit are over-represented: about 5.4% of the library has one in this group of screens. % is set by controls: 0 for no effect and ±100 for the full control effect; potency is the fitted concentration of half-maximal effect.

SMILES | Sm TGR inh | VACV mCherry inh | Marburg entry inh | Vaccinia Venus | LASV entry inh | FMDV antiviral
Cc1ccc(Cn2c(C)c(CNCc3ccccc3F)c(C(=O)O)c2C)cc1 | -7% | 2% | 14%[46.1 µM] | 3% | 0%[46.1 µM] | -23%
CCOC(=O)C(C)Oc1cccc2c(=O)n(CC(=O)Nc3ccc4c(c3)OCCO4)ccc12 (configuration not stated) | 0% | -1% | -25% | -2% | -6% | -27%
CN(c1nnc(NC(=O)Nc2ccccc2C(F)(F)F)s1)C1CCCCC1 | -2% | -8% | 27%[46.1 µM] | -3% | 0%[46.1 µM] | 16%
CCCOc1cc(N(CC)CC)ccc1/C=C(/C#N)c1nc2ccc(C)cc2[nH]1 | 0% | i | u | 104% | -27% | u
O=C(NCCCO)Nc1ccc2nc(-c3ccco3)c(-c3ccco3)nc2c1 | 0.28µM* | x | 1% | x | x | x
COc1ccc(OC)c(S(=O)(=O)ON2C(=O)c3ccccc3C2=O)c1 | 0.63µM* | i | u | -9% | -24%[46.1 µM] | u
Cc1ccsc1/C=N/Nc1nc(=O)[nH]nc1C | -5% | u | u | -13% | 18µM* | 7%
COc1ccc(/C=C/C(=O)c2ccc([N+](=O)[O-])o2)cc1OC | 6.3µM* | u | x | u | x | 35µM*
COC(=O)c1ccc(CSc2c(C(C)C)cnc3c2c(=O)n(C)c(=O)n3C)cc1 | 0% | -6% | x | -6% | u | u
COc1ccc(/C=C/C(=O)OCC(=O)N2CC(=O)Nc3ccccc32)cc1 | -1% | -15% | -25% | -16% | -10% | 0%
CCN1CCN(c2cc3c(cc2F)c(=O)c(S(=O)(=O)c2cc(C)cc(C)c2)cn3CC)CC1 | 3% | -8% | x | -19% | 4%[46.1 µM] | 6%
N=c1n(CCN2CCCC2)c2ccccc2n1CC(O)c1ccco1 (configuration not stated) | -25% | x | u | x | u | -2%
COC(=O)CC(Oc1c(C)n(C)c2ccccc2c1=O)c1ccccc1 (configuration not stated) | x | x | -5%[14.2 µM] | x | x | x
CSc1ccc(/C=N/Nc2cccc(C(=O)O)c2)cc1 | 19% | -8% | u | -13% | 0.89µM* | 2.2µM*
CCc1ccc(N/C(SC)=C(/C#N)C(N)=O)cc1 | -28% | -6% | -2% | -17% | -2% | -13%
Cn1cc(-c2cc3n(n2)CCC(=O)N3CC(=O)NCc2ccc(Cl)cc2)c2ccccc21 | -6% | -17% | x | 1% | -8%[46.1 µM] | -28%
O=C1NC(=O)N(c2ccc(Cl)cc2)C(=O)/C1=C/c1coc2ccc(O)cc2c1=O | 1µM* | x | x | x | x | u
COc1ccc(NC(=O)c2cc(C)nc3ccccc23)cc1S(=O)(=O)N1CCOCC1 | x | -3% | 1% | -15% | -16% | -12%
Cc1ccc(S(=O)(=O)c2c(C)nn(C(C)(C)C)c2OC(=O)c2ccc(Br)o2)cc1 | 8% | u | u | 11µM* | 11µM* | u
CC(=O)c1ccc(Nc2cc(C)nc3ccccc23)cc1 | 11% | -24% | 2.8µM* | -17% | u | 8%
CC1CN(C(=O)Nc2ccc(C(=O)NCCc3ccccc3)cc2)c2ccccc2S1 (configuration not stated) | -5% | -17% | u | -15% | 22%[46.1 µM] | -10%
C[C@]12c3[nH]c4cc(-c5ccco5)ccc4c3CCN1C(=O)[C@@H](CC(=O)NCC13CC4CC(CC(C4)C1)C3)C[C@@H]2C(=O)N1CCOCC1 | x | u | x | 10µM* | x | u
C=CCNC(=O)/C(C#N)=C/c1ccc(OS(=O)(=O)c2ccc(C)cc2)c(OC)c1 | -3% | -16% | u | -14% | 13µM* | 20µM*
CCS(=O)(=O)NCc1c(C)ncc2c1CCN(C(=O)c1ccc(F)cc1)C2 | x | -27% | x | -22% | x | -15%
O=C1C(c2cccc(Br)c2)N(CCc2ccccc2)C(=O)CN1C1CCCCC1 (configuration not stated) | 3% | -7% | x | -6% | 4%[46.1 µM] | 4%
CC1=C(C(=O)OC(C)C)C(c2cccnc2)n2ncnc2N1 (configuration not stated) | 0% | 28µM* | 0% | 28µM* | x | -6%
